# Laboratory results taken from PubChem BioAssay (NCI).
# Compounds without any hit were thinned out: in the full panel of roughly 83,000, 20% have a hit.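 Assay: single dose, 48 h. Readout: percent growth (0 = no net growth; negative = cell death). Active: <10.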 Values without a mark were called inactive. Activity calls are given as the source filed them.
# Legend:
# Experiment in all cases: NCI-60 one-dose screen, 48 h (100 = growth as untreated, 0 = no growth, -100 = all killed)
# Conditions in all cases: 10 µM unless noted
# NCI-H23 lung = test system: NCI-H23 lung
# NCI-H226 lung = test system: NCI-H226 lung
# NCI-H322M lung = test system: NCI-H322M lung
# HOP-62 NSCLC = test system: HOP-62 NSCLC
# NCI-H460 lung = test system: NCI-H460 lung
# HOP-92 NSCLC = test system: HOP-92 NSCLC
# NCI-H522 lung = test system: NCI-H522 lung
# A549/ATCC NSCLC = test system: A549/ATCC NSCLC
# 786-0 renal = test system: 786-0 renal
# COLO 205 colon = test system: COLO 205 colon
# DU-145 prostate = test system: DU-145 prostate
# K-562 leukemia = test system: K-562 leukemia
# MALME-3M melanoma = test system: MALME-3M melanoma
# MDA-MB-231 breast = test system: MDA-MB-231 breast
# RXF 393 renal = test system: RXF 393 renal
# SF-268 CNS = test system: SF-268 CNS
# SF-295 CNS = test system: SF-295 CNS
# SF-539 CNS = test system: SF-539 CNS
# UACC-257 melanoma = test system: UACC-257 melanoma
# M14 melanoma = test system: M14 melanoma
SMILES,growth (NCI-H23 lung),growth (NCI-H226 lung),growth (NCI-H322M lung),growth (HOP-62 NSCLC),growth (NCI-H460 lung),growth (HOP-92 NSCLC),growth (NCI-H522 lung),growth (A549/ATCC NSCLC),growth (786-0 renal),growth (COLO 205 colon),growth (DU-145 prostate),growth (K-562 leukemia),growth (MALME-3M melanoma),growth (MDA-MB-231 breast),growth (RXF 393 renal),growth (SF-268 CNS),growth (SF-295 CNS),growth (SF-539 CNS),growth (UACC-257 melanoma),growth (M14 melanoma)
Cc1nc2ccccc2c(/C=C/c2ccc(Cl)cc2)c1C(=O)/C=C/c1ccc(C(F)(F)F)cc1,-33.4% (active),-54.7% (active),-43.3% (active),-62.8% (active),-75.3% (active),-82.1% (active),-14.3% (active),10.5%,-85% (active),-44.2% (active),-83.7% (active),-7.8% (active),-74.1% (active),-50.5% (active),-85.9% (active),-53.5% (active),-88.2% (active),-90.5% (active),-37% (active),-38.6% (active)
CN1CCN(c2ccc(-c3ccc4ncc(C#N)c(Nc5ccc(F)c(Cl)c5)c4c3)cc2)CC1,77.4%,86.8%,19.7%,65.9%,27%,63.5%,33.3%,45.6%,45.4%,47.5%,29.1%,0.404% (active),-63.5% (active),76.8%,27.3%,50.8%,69.6%,54.3%,-0.414% (active),-33.5% (active)
Cc1oc2nc[nH]c(=O)c2c1C(=O)/C=C/c1ccc(Br)cc1,-11.2% (active),-8.79% (active),2.39% (active),12.1%,3.92% (active),-10.7% (active),13.9%,9.19% (active),11.5%,3.83% (active),5.67% (active),10.8%,24.5%,16.1%,4.34% (active),5.39% (active),14.2%,-9.63% (active),32.7%,15.4%
CN1C(=C2C(=O)OC(C)(C)OC2=O)CCC1C(=O)NCc1ccc(Cl)cc1Cl (stereo not given),97.9%,79.1%,107%,85.4%,100%,85.3%,54.2%,79.5%,103%,103%,107%,97.5%,102%,99.5%,108%,101%,96.4%,96%,87%,98.2%
Fc1cc2c(cc1Cl)N(c1ncnc3ccc(-c4cnc5cnccn45)cc13)CC2,83%,92.8%,80.7%,78.1%,98.9%,87.4%,82.6%,86.8%,81.1%,121%,74.7%,75.2%,91.3%,77.5%,62%,81%,107%,84.6%,109%,80.2%
Cc1ccccc1C(=O)NN,104%,113%,90.6%,93.3%,115%,80.6%,92%,89.2%,112%,110%,120%,104%,106%,126%,118%,120%,106%,114%,103%,107%
O=c1c2cc(F)ccc2sc2c(N3CCNCC3)nc3ccc(F)cc3c12,61.3%,83.8%,55.4%,57.5%,-88.4% (active),7.38% (active),8.28% (active),13.2%,60.5%,-51.9% (active),-84.7% (active),-37.8% (active),82.6%,-76.4% (active),50.9%,48.3%,77.8%,-89.4% (active),96.3%,-62% (active)
Oc1ccc(-c2nc3ccc4[nH]ncc4c3c3c2CCCC3)c2cccnc12,-7.85% (active),-2.05% (active),11.3%,5.46% (active),-21.7% (active),-16.7% (active),15%,-34% (active),2.06% (active),-11.6% (active),11.6%,7.23% (active),-3.69% (active),18.8%,-9.52% (active),0.245% (active),-4.23% (active),-1.03% (active),-20.4% (active),3.35% (active)
CC([C@H]1CCC2C3CCC4C(=O)C(NC=O)=CC[C@]4(C)C3CC[C@@]21C)N(C)C (stereo not given in full),44.2%,88.5%,30.4%,74.2%,-4.84% (active),41.7%,96.1%,45%,46.1%,-80.1% (active),59.5%,15%,-2.06% (active),11.2%,-53.3% (active),-3.89% (active),36.6%,-45.6% (active),-20.9% (active),-33% (active)
COc1cc(Nc2cn[nH]c2-c2ccc(Cl)cc2)cc(OC)c1OC,6.84% (active),65.2%,79.7%,36.7%,33.2%,50.7%,21.7%,51%,53.5%,37.6%,108%,36.4%,38.1%,49.4%,51.5%,77%,66.4%,43.4%,71.3%,8.84% (active)
COc1cccc(-c2nn(-c3ccccc3)cc2-c2ccnc(N3CCOCC3)c2)c1,82.4%,93.9%,98.7%,96.2%,91.3%,66.3%,71.4%,86.8%,99%,98.5%,99.5%,73.6%,90.7%,85.1%,97.8%,88.8%,82.8%,97.9%,111%,100%
Nc1cc2c(cc1Br)-c1cc(Cl)ccc1C2=O,97.1%,81.1%,102%,99.1%,100%,87.6%,96.1%,96.7%,98.6%,87.3%,107%,93.2%,107%,79.8%,101%,90.6%,106%,99.2%,103%,105%
N/C(=N\c1nc2ccccc2s1)NC(=O)Nc1cccc2ccccc12,29.6%,66.8%,41.8%,34.5%,10.7%,48.4%,5.26% (active),27.7%,34.5%,3.54% (active),23.2%,9.12% (active),59.7%,52%,-2.29% (active),56.4%,33.3%,-21% (active),67.4%,5.44% (active)
O=C1NC(=O)C(Cn2cnc3ccccc32)N1 (stereo not given),98.4%,103%,99%,102%,101%,97.4%,95.9%,97.8%,99.2%,107%,110%,106%,103%,103%,114%,100%,104%,96.4%,101%,103%
C/C(=N/NC(N)=S)c1sc(Nc2cccc(Cl)c2)nc1C,89.4%,92%,77.9%,102%,92.9%,62.6%,42.6%,92.5%,84.3%,84.9%,81.7%,68.7%,93.1%,65%,89.6%,75.1%,88.7%,83.7%,101%,88.3%
